Assay outcomes deposited in PubChem by Sanford-Burnham Center for Chemical Genomics.
CYP2C19 inh: inhibitors of human CYP2C19; P33261; CYP2C19 Supersomes, luciferin-H EGE luminescence, 30 min; inhibition, % at 5 µM; 96,000 compounds, 21% hits;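 active = CYP2C19 inhibition above a set limit at 5 µM in the primary screen, cut at about 50% in these data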;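 also: plate controls were negative control wells for no effect and 2.5 mM tranylcypromine positive control for full effect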
CYP2C9 act: activators of human CYP2C9 | AID 1024 | activation factor at 5 µM | P11712 | recombinant CYP2C9, luciferin-H conversion, luminescence; hits give high values; factor 1 = untreated enzyme, 0 = blocked | 96,000 compounds, 1.4% hits;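 active = activation factor of 2 or more for CYP2C9 at a 5 µM dose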;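 also: 0 = sulfaphenazole-blocked wells and 1 = vehicle-only wells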
CYP2C9 inhib: inhibitors of human CYP2C9; 96,000 compounds, 20% hits; P11712; inhibition, % at 5 µM; CYP2C9 Supersomes, luciferin-H conversion, luminescence;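 active = blocking of liver enzyme CYP2C9 beyond about 50% at 5 µM, limit read from the data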
PLAP act: activators of human placental alkaline phosphatase; purified PLAP enzyme, luminescent substrate read-out; hits give high values; P05187; AID 696; activation fold at 20 µM; 96,000 compounds, 1.2% hits; in the data active = activation fold above about 2
Target sequence (P05187 whole entry, looked up): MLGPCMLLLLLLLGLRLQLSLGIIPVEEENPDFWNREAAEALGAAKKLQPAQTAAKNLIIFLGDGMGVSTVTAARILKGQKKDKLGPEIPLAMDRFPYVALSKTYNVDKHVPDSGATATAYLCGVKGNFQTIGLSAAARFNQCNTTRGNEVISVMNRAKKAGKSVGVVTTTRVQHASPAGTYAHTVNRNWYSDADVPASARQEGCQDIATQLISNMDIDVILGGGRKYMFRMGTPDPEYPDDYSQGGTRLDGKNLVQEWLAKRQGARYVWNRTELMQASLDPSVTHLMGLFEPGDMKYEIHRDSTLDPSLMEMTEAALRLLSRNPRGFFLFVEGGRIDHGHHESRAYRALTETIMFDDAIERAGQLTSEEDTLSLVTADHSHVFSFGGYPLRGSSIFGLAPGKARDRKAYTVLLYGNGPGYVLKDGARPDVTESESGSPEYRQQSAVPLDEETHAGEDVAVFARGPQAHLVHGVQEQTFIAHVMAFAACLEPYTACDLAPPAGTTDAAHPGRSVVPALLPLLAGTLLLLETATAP
CYP2C19 act: cytochrome P450 2C19 (human) activation | 96,000 tested, under 10 active | activation factor at 5 µM | recombinant CYP2C19, luciferin-H EGE luminescence; hits give high values; 0 = fully inhibited enzyme, 1 = untreated enzyme | P33261;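 active = activation factor of at least 2 at 5 µM in the primary screen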;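 also: 0 = wells with 2.5 mM tranylcypromine and 1 = vehicle-only wells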
Active calls of the source: *. A selection: hits, their analogues and other compounds. The true share with any hit is near 31%.

SMILES	CYP2C19 inh	CYP2C9 act	CYP2C9 inhib	PLAP act	CYP2C19 act
Cn1c(C(F)(F)F)nc2c(=O)oc3ccccc3c21	2	1	-3	1.1	1
Cc1n[nH]c(C)c1S(=O)(=O)N1CCCC(C(=O)NCc2cccs2)C1 (stereo not drawn)	36	1.1	-6	1	0.6
CCC(=O)Oc1ccc(-c2nc(-c3cccnc3)no2)cc1	68*	0.3	70*	0.9	0.3
CCOC(=O)CSc1nnc(C2CCCCC2)n1C	-6	1	-2	1	1.1
O=C(CSCc1cccc(CSCC(=O)Nc2ccc3ccccc3c2)n1)Nc1ccc2ccccc2c1	81*	0	99*	1.2	0.2
CCN(CC)c1ccc(NC(=O)c2cccc(F)c2)c(C)c1	4	1.9	-92	1	1
CSc1ccccc1NS(=O)(=O)c1ccccc1	87*	4.6*	-360	1.1	0.1
O=C(CCS(=O)(=O)c1cccc2nsnc12)NC1CCCCCC1	13	1.2	-16	1	0.9
CCOC(=O)c1ccc(CC(=O)c2oc3cc(O)ccc3c2C)o1	28	0.3	66*	1.2	0.7
CC(C)OC(=O)CN1CCN(C2c3ccccc3-c3ccccc32)CC1	31	0.7	25	1.3	0.7
COc1cc2c(cc1OC)C(c1ccc3c(c1)OCO3)C1=C(CC(C)(C)CC1=O)N2 (stereo not drawn)	0	1	-2	1.3	1
Cc1cccc(OCC(=O)NC(C)C(=O)N/N=C/c2c(OCc3ccccc3)ccc3ccccc23)c1 (stereo not drawn)	49	0.1	89*	1.6	0.5
O=C(CCC(=O)N(c1ccccc1)C(C(=O)NC1CCCC1)c1ccncc1)Nc1cccnc1 (stereo not drawn)	70*	0.5	46	1.2	0.3
Cc1cc(=O)[nH]c2n[nH]c(-c3ccccc3)c12	78*	1.1	-15	1.1	0.2
CCOC(=O)c1ccoc1CSCc1ccc(C(=O)OC)o1	30	0.3	72*	1.1	0.7
Cc1cccc(C(CC(=O)O)n2cccc2)c1 (stereo not drawn)	6	0.2	76*	1.6	0.9
CSC1=NCCN1C(=O)Cc1ccc(Cl)cc1	57*	0.7	27	1	0.4
COc1ccc2c(c1)c(C(O)CN1CCC3(CC1)OCCO3)c(C)n2C (stereo not drawn)	26	0.9	7	1.3	0.7
Cc1csc(NC(=O)CSc2nnc3c4ccccc4nc(C(C)(C)C)n23)n1	11	0.8	21	1	0.9
CC(C)(CNS(=O)(=O)c1ccc(F)cc1)CNS(=O)(=O)c1ccc(F)cc1	32	1	0	1.1	0.7
O=C(CN(CCc1ccccc1)C(=O)CNS(=O)(=O)c1ccc(F)cc1)NCc1ccco1	73*	0.5	46	1.5	0.3
CCOC(=O)c1cccc(NC(=O)Cn2c(CC(=O)NC)nc3ccccc32)c1	25	0.3	71*	1.3	0.8
COc1ccc(S(=O)(=O)N(c2onc(C)c2Cl)S(=O)(=O)c2ccc(OC)cc2)cc1	3	0.6	41	1	1
CN(C=O)CP(=O)(O)CN1CCCCC1	-19	1.2	-20	0.9	1.2
CCOC(=O)Nc1ccc2c(c1)N(C(=O)N(C)C)c1ccccc1CC2	72*	0.1	92*	1.6	0.3
SMILES	CYP2C19 inh	CYP2C9 act	CYP2C9 inhib	PLAP act	CYP2C19 act
CC(/C=C/c1ccc2c(c1)OCO2)=N\NC(=O)COc1ccccc1C	2	0.9	11	0.8	1
CC(=O)NCCOc1cccc2ccccc12	56*	1.8	-84	1.2	0.4
COc1ccc(C2Nc3ccccc3C(=O)N2c2ccccc2)cc1COc1ccccn1 (stereo not drawn)	30	0.4	59*	1.1	0.7
Cc1ccc2nc(SCc3nnc(-c4ccccc4Br)o3)[nH]c2c1	83*	0.3	75*	1.6	0.2
CCOC(=O)c1ccc(NC(=S)Nc2ccccn2)cc1	8	1.1	-6	0.8	0.9
CCn1c(CNC(=O)c2ccc3c(c2)OCO3)nnc1SCC(=O)Nc1cc(C)ccc1OC	19	0.9	14	1.5	0.8
COc1ccc(S(=O)(=O)Cc2ccc(C(=O)NCCCN3CCc4ccccc4C3)o2)cc1	16	0.1	88*	1.6	0.8
COc1cc(C(=O)NCc2nnc(SCC(=O)NCc3ccccc3)o2)cc(OC)c1OC	0	0.7	29	1	1
Cc1ccc(C(=O)CSc2nnc(CNc3ccc(C)cc3C)o2)cc1	-14	1.1	-12	1	1.1
CC1(c2ccccc2)CC2CC(c3ccccc3)N1O2 (stereo not drawn)	92*	0.5	54*	1	0.1
C=CCn1c(SCc2ccc(OC)cc2)nnc1-c1cccnc1	77*	0.5	46	1.4	0.2
COc1ccccc1CN(Cc1ccco1)S(=O)(=O)c1ccc(-n2cnnn2)c(OC)c1	67*	0.2	85*	0.7	0.3
O=C(CSc1nnc(CNc2ccc(Cl)cc2)o1)Nc1nc2c(s1)CCCC2	-18	1	-3	1.3	1.2
Cc1ccc(NC(=S)NNC(=S)NCc2ccccc2)cc1	12	0.1	94*	1.1	0.9
CCC(=O)NC1(C(F)(F)F)C(=O)Nc2c1c(=O)[nH]c(=O)n2Cc1ccco1 (stereo not drawn)	-14	1.1	-8	1.1	1.1
CCOC(=O)C1C(=O)NC(C)C1c1ccccc1 (stereo not drawn)	-22	1.1	-8	1.2	1.2
CC(=O)NC(c1ccco1)c1ccc2cccnc2c1O (stereo not drawn)	6	0.7	26	2.7*	0.9
CCn1c(SCC(=O)OCc2ccccc2)nc2c1c(=O)n(C)c(=O)n2C	24	0.9	10	1.2	0.8
C=CCSc1cc(C)nc2c(-c3ccc(Cl)cc3)c(C)nn12	19	0.8	15	0.9	0.8
CC(C)C1=C2CCCCC2NC(=O)N1 (stereo not drawn)	0	1.2	-24	0.9	1
CCc1nc(Sc2nc(C)cc(C)n2)c2oc3ccccc3c2n1	80*	0.4	63*	1.8	0.2
NC(=O)C1CCCN(C(=O)Nc2cccc3ccccc23)C1 (stereo not drawn)	0	1.1	-13	0.9	1
CCc1c(C)sc(NC(=O)c2cc(-c3ccco3)on2)c1C#N	-6	1.1	-9	1	1.1
CCN(CC)CCCN(C(C)=O)c1nc(-c2cc(OC)ccc2OC)cs1	34	0.9	6	1.5	0.7
COc1ccccc1-c1cc(C(=O)N2CCN(c3ccc(F)cc3)CC2)no1	2	1.4	-41	0.9	1
